Screening data (PubChem)
This is one part of a sample in which hits are shown more often than they occur.
HttQ103 aggreg: qHTS Multiplex Assay to Identify Dual Action Probes in a Cell Model of Huntington: Aggregate Formation (GFP); PC12 HttQ103-GFP aggregates, Acumen cytometry, 40 h; Potency, µM (top dose mostly 46.1 µM), inactives show top-dose activity change, negative = inhibition, most hits filed as inhibitors; 220,000 compounds, 1.1% hits; AID 1688, 2009; also: potency is read from the fitted curve at half-maximal effect; % is scaled to controls: 0 for no effect and ±100 for the full control effect; nearly all actives have a fitted effect of over 60% in size
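Inducible Q103 Huntingtin exon 1–GFP PC12 line, 1500 cells/well in phenol red free DMEM with 5% equine and 5% calf serum. Tebufenozide 100 nM induced expression; compounds titrated; aggregates quantified by cytometry.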
HTT ATP protect: qHTS Multiplex Assay to Identify Dual Action Probes in a Cell Model of Huntington: Cytoprotection (ATP). 230,000 compounds, 0.14% hits. AID 1471, 2008. PC12 HTT-Q103 induced, cytoprotection, ATP luminescence, 40 h. Potency, µM (titrated, usually from 56.4 µM), inactives show cytoprotection (ATP increase), hits mostly activators; also: potency is read from the fitted curve at half-maximal effect; % of control where 0% means no effect; nearly all actives have a fitted effect of over 45% in size
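PC12 cells with ecdysone-inducible HTT exon 1 Q103-GFP, induced with 100 nM tebufenozide and co-treated with library compounds in a dose series (1536-well, 1500 cells/well). Cytoprotection read as ATP content by ATPlite luminescence.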
PNC inhibitor: High Content Assay for Compounds that inhibit the Assembly of the Perinucleolar Compartment; PC3M PTB-GFP, PNC prevalence imaging, 16 h; stronger effect = lower value; activity change (PNC), negative = inhibition, % at 10 µM; 140,000 compounds, 3.1% hits;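 active = readout at or below -70, meaning at least 70% loss of cells showing the perinucleolar compartment, a nuclear body marking cancer cells; inconclusive = readout between -30 and a set limit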;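 also: plate controls were DMSO wells for no effect and camptothecin positive control wells for full effect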
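PC3M cells stably expressing PTB-GFP, 750–1000 cells/well, treated 16 h at 37 °C with compound (23 nl of library stock), in duplicate. After paraformaldehyde fixation and Hoechst stain, imaged at 20x; PNC prevalence scored by image analysis.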
The depositor's hits bear a star; [ ] = remark or other dose. Unless noted, calls follow the shape of the dose curve; as a rule, active = well fitted curve in the direction sought with a large enough effect; inconclusive = small, poorly fitted or top-dose-only effect, or another doubt; inactive = no such curve, though single readings can be large; an effect the other way counts as inactive or inconclusive.

`C/C(=N\NC(=O)C1CC1c1ccccc1)c1ccc(C)s1` (configuration not stated) gave HttQ103 aggreg 0.9%, HTT ATP protect -9.6% and PNC inhibitor -21.2.
For O=C(COc1ccccc1F)N1CCc2ccccc2C1 the results were HttQ103 aggreg 37.8%[9.22 µM] and HTT ATP protect 39.2%[10 µM].
For COc1ccc(Oc2ncc3nc(-c4ccccc4)c(=O)n(C4CC4)c3n2)cc1 the results were HTT ATP protect 26.5%.
Screening C/C(=N\OCc1nc2ccccc2c(=O)n1/N=C/c1cc(C)cc([N+](=O)[O-])c1O)c1ccccc1 returned HttQ103 aggreg -30.7%[9.22 µM] and HTT ATP protect 9.4%[10 µM].
Screening CCSc1nnc(NC(=O)CSc2nnc(CNC(=O)c3ccccc3F)o2)s1 returned HttQ103 aggreg 0.6% and PNC inhibitor -123.8*.
`c1cncc(CNC2CCCc3ccccc32)c1` (configuration not stated) gave HttQ103 aggreg -0.6%, HTT ATP protect -23.0%[10 µM] and PNC inhibitor -82.7*.
O=C(COC(=O)/C=C/c1ccco1)Nc1ncc(C(F)(F)F)cc1Cl was read as HttQ103 aggreg -6.0%, HTT ATP protect 10.6%[10 µM] and PNC inhibitor inconclusive.
`CCCCCCCCCCn1c2c(c(=N)c3c1CCC3)CCC2` gave HttQ103 aggreg 1µM*, HTT ATP protect -108.4% and PNC inhibitor 0.8.
`O=C(CSc1nc2ccc([N+](=O)[O-])cc2s1)NC1CCS(=O)(=O)C1` (configuration not stated) gave HttQ103 aggreg -0.8% and HTT ATP protect -13.7%[10 µM].
Screening O=S(=O)(Nc1cccc(C(F)(F)F)c1)c1cccnc1 returned HttQ103 aggreg 6.3%, HTT ATP protect 2.1% and PNC inhibitor 22.4.
O=C(Cn1cnc2c(nnn2Cc2ccc(Cl)cc2)c1=O)N1CCCc2ccccc21 was read as HttQ103 aggreg 4.7%, HTT ATP protect -1.8%[10 µM] and PNC inhibitor -16.3.
Screening CC(C)c1onc(C(=O)NCCc2ccccc2)c1[N+](=O)[O-] returned HttQ103 aggreg -4.8% and HTT ATP protect 11.6%.
For Cc1ccc(SCCC(=O)Nc2c(C)n(C)n(-c3ccccc3)c2=O)cc1 the results were HttQ103 aggreg -7.3%, HTT ATP protect -4.4% and PNC inhibitor inconclusive.
CC(C)(C)OC(=O)N[C@H](Cc1ccccc1)C(=O)N1CCC(C(=O)O)CC1 was read as HttQ103 aggreg 16.9%, HTT ATP protect 1.5% and PNC inhibitor -83.4*.
COc1ccc(OC)c(NC(=O)CNC(=O)Cn2cnc3ccccc3c2=O)c1 was read as HttQ103 aggreg 0.9%, HTT ATP protect 4.2% and PNC inhibitor 11.3.
COc1cc(NC(=O)c2n[nH]c(=O)c3ccccc23)cc(OC)c1 was read as HttQ103 aggreg 4.9%[9.22 µM] and HTT ATP protect 15.5%[10 µM].
For Cc1ccc(NC(=O)CCN2C(=O)CSC2=O)cc1 the results were HttQ103 aggreg -13.8%, HTT ATP protect 4.4%[1.9 µM] and PNC inhibitor -16.6.
`CCN(CC)S(=O)(=O)c1cccc(C(=O)NC(Cc2c[nH]c3ccccc23)c2nnc3n2CCC3)c1` (configuration not stated) gave HttQ103 aggreg 0.1%, HTT ATP protect 29.1%[10 µM] and PNC inhibitor inconclusive.
`Cc1cccc(-n2c(SCC(=O)N3CC(=O)Nc4ccccc43)nc3ccccc3c2=O)c1C` gave HttQ103 aggreg inconclusive, HTT ATP protect 0.891µM* and PNC inhibitor inconclusive.
Screening CCc1nnc(NC(=O)CSc2ncc(-c3ccccc3)n2C)s1 returned HttQ103 aggreg -1.0%, HTT ATP protect -15.1%[10 µM] and PNC inhibitor -0.2.
`CCOC(=O)c1c(C)[nH]c(C(=O)N/N=C/c2ccc(Br)cc2)c1C` gave HttQ103 aggreg -22.3%, HTT ATP protect -76.1%[10 µM] and PNC inhibitor -112.6*.
`CC1=NN(c2ccccc2)C(=O)/C1=C/c1c(O)n(-c2ccc(F)c(Cl)c2)[nH]c1=O` gave HttQ103 aggreg 6.4%, HTT ATP protect -26.8%[10 µM] and PNC inhibitor -116.4*.
For CCCOc1ccc(C(=O)NNC(=S)NC(=O)c2ccco2)cc1 the results were HttQ103 aggreg 0.9%[9.22 µM] and HTT ATP protect inconclusive.
Screening Cc1ccc(C(=O)OCC(=O)NC(=O)c2cccn2C)cc1 returned HttQ103 aggreg 14.5%, HTT ATP protect -39.1% and PNC inhibitor -80.8*.
`Cc1ccc(S(=O)(=O)N/N=C/c2cccc(OC3CSC3)c2)cc1` gave HttQ103 aggreg 5.3%, HTT ATP protect 1.7%[10 µM] and PNC inhibitor -9.2.
Screening CN(C)C=Nc1ncc2c3ccccc3n(Cc3ccccc3)c2c1C#N returned HttQ103 aggreg -12.2%, HTT ATP protect -15.7% and PNC inhibitor -2.4.
